# PubChem BioAssay (NCI)
# Compounds without any hit were thinned out: in the full panel of roughly 83,000, 20% have a hit.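 Growth was measured after 48 h exposure to one concentration of compound in 96-well plates. Values under 10 count as active.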 Unmarked numbers belong to inactive results. Calls of active or inactive are those of the source.
# Columns and labels:
# Experiment in all cases: NCI-60 one-dose screen, 48 h (100 = growth as untreated, 0 = no growth, -100 = all killed)
# Conditions in all cases: 10 µM unless noted
# NCI-H23 lung = test system: NCI-H23 lung
# NCI-H226 lung = test system: NCI-H226 lung
# HOP-62 NSCLC = test system: HOP-62 NSCLC
# NCI-H460 lung = test system: NCI-H460 lung
# HOP-92 NSCLC = test system: HOP-92 NSCLC
# NCI-H522 lung = test system: NCI-H522 lung
# A549/ATCC NSCLC = test system: A549/ATCC NSCLC
# 786-0 renal = test system: 786-0 renal
# COLO 205 colon = test system: COLO 205 colon
# K-562 leukemia = test system: K-562 leukemia
# MALME-3M melanoma = test system: MALME-3M melanoma
# MDA-MB-231 breast = test system: MDA-MB-231 breast
# RXF 393 renal = test system: RXF 393 renal
# SF-268 CNS = test system: SF-268 CNS
# SF-295 CNS = test system: SF-295 CNS
# SF-539 CNS = test system: SF-539 CNS
# UACC-257 melanoma = test system: UACC-257 melanoma
# M14 melanoma = test system: M14 melanoma
# DU-145 prostate = test system: DU-145 prostate
Structure (SMILES),growth (NCI-H23 lung),growth (NCI-H226 lung),growth (HOP-62 NSCLC),growth (NCI-H460 lung),growth (HOP-92 NSCLC),growth (NCI-H522 lung),growth (A549/ATCC NSCLC),growth (786-0 renal),growth (COLO 205 colon),growth (K-562 leukemia),growth (MALME-3M melanoma),growth (MDA-MB-231 breast),growth (RXF 393 renal),growth (SF-268 CNS),growth (SF-295 CNS),growth (SF-539 CNS),growth (UACC-257 melanoma),growth (M14 melanoma),growth (DU-145 prostate)
CCCCCCCCCCCC1=NC(C)(C)CN1C(C)(C)CO,59.5%,94.8%,60.4%,28.2%,28.7%,47.5%,68.8%,71.6%,-81.4% (active),57.6%,62.7%,57.7%,56.3%,69.1%,90.3%,57.9%,-23.4% (active),-84.4% (active),–
CCCCCc1c(C)[nH]c(/C=C2\N=C(c3ccc[nH]3)C=C2CC)c1C,-81% (active),-92.3% (active),-72.2% (active),–,-91.8% (active),-88.8% (active),-86.4% (active),-93.6% (active),-87.7% (active),-75.8% (active),-74.9% (active),-94.3% (active),-91% (active),-75.8% (active),-70.9% (active),-82.7% (active),-84.2% (active),-96.6% (active),-94.8% (active)
CNCc1cccc2c1OCCOCCOCCC(C)S(=O)(=O)c1ccc(cc1)-c1cnc(N)c(n1)C(=O)N2 (centres undefined),77.9%,31.6%,37.7%,11.2%,80.3%,34.4%,33%,10.6%,33.7%,7.1% (active),75.3%,57.4%,16.4%,54.2%,98.8%,25%,50.6%,52%,24.1%
COc1ccc(/C(=C\c2ccc3c(c2)OCO3)C(=O)Nc2nc3ccccc3s2)cc1,106%,97.6%,95.5%,110%,104%,81.5%,93.9%,97.2%,–,–,95.3%,102%,118%,96%,–,104%,99.7%,107%,102%
O=c1cc(-c2ccc3c(c2)OCCO3)oc2cc(Cl)ccc12,61%,-12.9% (active),1.84% (active),-57.9% (active),-8.2% (active),-12.7% (active),11.2%,-42.8% (active),40.7%,35.1%,-16.3% (active),27.3%,55.6%,21.1%,19.6%,-32.7% (active),52.8%,60.6%,25.6%
CC1CCN(Cc2ccc(NC(=O)c3cc4ccc5cccnc5c4[nH]3)cc2)CC1,25.2%,43%,26.2%,8.35% (active),63.7%,23%,25.7%,36.8%,-16.3% (active),8.98% (active),10.2%,23.2%,-3.5% (active),37.4%,–,8.44% (active),-40.6% (active),-22.5% (active),2.24% (active)
N=C(N)c1ccc(-c2ccc(-c3cc(Cl)cc(Cl)c3)o2)nc1,3.49% (active),99.5%,-72.7% (active),-78.8% (active),73.3%,-67.4% (active),-68.8% (active),-64.9% (active),-76.6% (active),-65.6% (active),-58.9% (active),-77.3% (active),67%,-67.1% (active),–,-90.9% (active),-81.1% (active),-76.4% (active),-91.9% (active)
Cc1ccc(NC(=O)c2nc(S(C)(=O)=O)oc2-c2ccc(F)cc2)cc1Nc1ccc2ncn(C)c(=O)c2c1,60.4%,85.2%,100%,83.6%,108%,-7.9% (active),102%,78.8%,-8.69% (active),-22.8% (active),23.7%,31%,45%,68.3%,98.8%,95.3%,82.5%,39.4%,57.8%
COc1cc(C2=NOC(c3cc(OC)c(OC)c(OC)c3)C2)ccc1OCCCCOc1cc2c(cc1OC)C(=O)N1CCC[C@H]1C=N2 (some centres undefined),-15.9% (active),9.32% (active),9.48% (active),-29.6% (active),-29.3% (active),-41.7% (active),6.75% (active),-4.62% (active),-78% (active),7.5% (active),-72.2% (active),12.3%,-79% (active),-29.5% (active),13.4%,-89.6% (active),13.7%,-43.7% (active),–
Cc1ccc(NC(=O)c2nc(S(C)=O)oc2-c2ccc(F)cc2)cc1Nc1nccc(-c2cccnc2)n1 (centres undefined),50%,51.7%,58.2%,61.5%,96.2%,7.97% (active),95.4%,54.6%,54%,-16.7% (active),34.7%,39%,7.47% (active),54.4%,86.4%,69.4%,87.3%,55.2%,79.4%
O=[N+]([O-])c1cccc(N=C(Nc2cccc([N+](=O)[O-])c2)c2ccccc2)c1,86.4%,91.6%,89.9%,102%,47.4%,59.5%,79.9%,83.6%,109%,45%,79.7%,83.9%,82%,96.6%,–,87.1%,92.4%,85.7%,98.2%
Cc1cc(N=Nc2ccc(-c3ccc(N=Nc4ccc(O)c(C(=O)O)c4)cc3)cc2)c(N)c(N=Nc2ccc(C(=O)O)cc2)c1N,93.4%,92.4%,99.7%,117%,71.8%,85.2%,102%,84.4%,108%,75.1%,95.2%,102%,94.7%,98.7%,–,93.2%,110%,86.5%,110%
COc1ccc(/C=C2\Cc3c(Br)cccc3C2=O)c(OC)c1,66%,93.7%,69.6%,79.8%,88.2%,55.9%,68.9%,93%,80.3%,64%,60.2%,58%,80.9%,73.6%,67.5%,73.4%,98.2%,47%,87.4%
Cc1nn(-c2ccc(Cl)cc2)c(=O)n1CCN1CCOCC1,64.5%,79.4%,33.8%,41.7%,30.1%,69%,56.4%,59.4%,107%,70.1%,59.1%,57.3%,42.1%,48.4%,–,67%,73.4%,69.8%,78.5%
O=C1/C(=C\c2cccn2Cc2ccc(Cl)cc2)c2ccccc2N1c1c(Cl)cccc1Cl,86.3%,59.3%,98.6%,94%,74.8%,76.6%,67.2%,81.7%,–,75.6%,79.5%,68.1%,78.3%,88.1%,87.7%,88.8%,93.1%,101%,105%
CC(=O)c1cc(C(=O)c2ccc3c(c2)Sc2ccccc2N3)c2c(C)cccn12,27%,47.8%,19.1%,6.41% (active),94%,12.5%,19.5%,4.46% (active),-43.7% (active),7.8% (active),62.3%,19.7%,-7.81% (active),28.4%,4.09% (active),-28.4% (active),77%,16.9%,13.9%
Oc1ccc(Cl)cc1-c1cc(-c2ccccc2Cl)[nH]n1,47.8%,81.8%,63.3%,37.1%,20.6%,27.4%,53.1%,84.7%,104%,37.8%,71.1%,21.7%,84.2%,49.6%,–,83.4%,81.8%,84.9%,73.3%
C=C1NC(=O)C(C(C)CC)NC(=O)C2CSCC(NC(=O)CCC(=O)O)C(=O)NC(Cc3ccccc3)C(=O)NC(C)C(=O)NC(CC(C)CC)C(=O)NC(C(=O)NC(Cc3ccccc3)C(=O)N3CCCC3C(=O)N2)C(C)OC(=O)C(CO)NC(=O)C(C(O)COC)N(C)C(=O)C(C(C)C)NC(=O)C(CC(C)CC)NC1=O (centres undefined),38.6% [6 µM],56.8% [6 µM],17.3% [6 µM],-4.11% [6 µM] (active),42% [6 µM],-19.3% [6 µM] (active),10.9% [6 µM],–,-44.7% [6 µM] (active),9.39% [6 µM] (active),55.3% [6 µM],35.1% [6 µM],21.6% [6 µM],25.5% [6 µM],14.9% [6 µM],-6.71% [6 µM] (active),30.1% [6 µM],5.52% [6 µM] (active),9.63% [6 µM] (active)
COCCOCCOCc1n(Cc2ccc3ccccc3n2)c2ccccc2[n+]1Cc1ccc2ccccc2c1,1.03% (active),28.1%,11.7%,7.94% (active),-18.2% (active),0.793% (active),22.5%,21.2%,-73.3% (active),2.47% (active),-7.52% (active),8.58% (active),-19.9% (active),20%,-12.3% (active),15.8%,-8.67% (active),-0.723% (active),24.6%
COc1cccc(Cn2c(-c3nonc3NC(C)=O)nc3ccccc32)c1,39.8%,60.9%,38.9%,20.7%,29.6%,-20.6% (active),41.4%,45.8%,23.8%,13.9%,42.3%,46.1%,-17% (active),59.5%,15%,36.7%,52.7%,14.1%,13.8%
CC(=O)c1c(O)c(C)c(O)c2c1OC1=CC(=O)/C(=C(/C)N)C(=O)C12C (centres undefined),89.8%,73.8%,94.9%,98.2%,99.7%,77.6%,83%,98.3%,95.8%,83%,96.9%,90.8%,92.2%,95.2%,–,99.7%,100%,93.6%,100%
